# The source made the active and inactive calls.
# How the values were obtained:
# Albumin (Bos taurus) = Albumin (Bos taurus) (UniProt P02769); experiment: bovine serum albumin binders on microarray, profiling panel, artefact control for SMM control protein annotation, biochemical, small-molecule microarray, Alexa647 label, 635/667 nm fluorescence (AID 1118); settings: BSA-A647 binding, fluorescence 635 nm, higher = more signal;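 note: score merges 667 nm emission intensity and signal-to-noise per printed compound spot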
# [1] = small-molecule microarray binders of probe aXIP, primary screen, biochemical, NeuroSMM set, 635/667 nm fluorescence (AID 1119); settings: higher = more signal, called active from +8 up or from −8 down;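 note: probe is the protein aXip251-270 applied at 1 µg/mL to compound-printed slides; binding of probe to printed compounds measured as 667 nm fluorescence plus signal to noise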
# [2] = small-molecule binders of probe aNOTCH3, primary screen, biochemical, small-molecule microarray, 635/667 nm fluorescence (AID 1120); settings: higher = more signal;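 note: probe is a biotin-tagged antibody raised against NOTCH3 rather than NOTCH3 protein; score merges spot fluorescence near 667 nm with spot signal to noise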
# [3] = small-molecule binders of probe aNOTCH2, primary screen, biochemical, small-molecule microarray, 635/667 nm fluorescence (AID 1121); settings: higher = more signal;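 note: score merges feature fluorescence read at 667 nm with its signal to noise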
# [4] = target: Carbonic anhydrase 2 (Homo sapiens) (UniProt P00918); experiment: CAII small-molecule binders, profiling panel, biochemical, small-molecule microarray, Alexa647-labelled CAII (AID 1122); settings: CAII-A647 binding fluorescence, higher = more signal
# [5] = COS7 lysate on small-molecule microarray, probe aHis, 635 nm (AID 1123); settings: COS7 cell lysate, fluorescence, higher = more signal;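 note: z-score combines 667nm fluorescence intensity with signal-to-noise per printed compound spot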
# [6] = compound binding in COS7 lysate, probe aLAP1, primary screen, cell lysate, small-molecule microarray (AID 1124); settings: probe aLAP1, fluorescence, higher = more signal;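 note: lysate comes from COS7 cells expressing LAP1 and is applied at 0.3 µg/mL; score merges spot fluorescence near 667 nm with signal-to-noise over triplicate slides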
# Sam68 (KHDRBS1) = experiment: Sam68 small-molecule binders, primary screen, biochemical, small-molecule microarray, 635 nm fluorescence (AID 1125); settings: small-molecule microarray binding, higher = more signal;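 note: score merges 667 nm channel intensity with signal to noise over triplicate slides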
# [7] = test system: Chordin-like protein 2 (CHRDL2); experiment: CHRDL2 small-molecule binders, primary screen, biochemical, small-molecule microarray, 635 nm fluorescence (AID 1126); settings: small-molecule microarray binding, fluorescence 635 nm; higher = more signal;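 note: printed compound slides probed with Chrdl2 protein at 4 µg/mL for 1 h at 4 C; score merges 667 nm emission intensity with signal to noise over three replicate slides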
# [8] = target: Concanavalin-A (Canavalia ensiformis) (UniProt P02866); experiment: ConA small-molecule binders, primary screen, artefact control for SMM control protein annotation, biochemical, small-molecule microarray, Alexa647 label, 635 nm (AID 1127); settings: ConA-A647 binding fluorescence, higher = more signal;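 note: z combines 667 nm emission intensity with signal-to-noise across three replicate slides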
# Sequence of Concanavalin-A (Canavalia ensiformis) (P02866 whole entry, looked up): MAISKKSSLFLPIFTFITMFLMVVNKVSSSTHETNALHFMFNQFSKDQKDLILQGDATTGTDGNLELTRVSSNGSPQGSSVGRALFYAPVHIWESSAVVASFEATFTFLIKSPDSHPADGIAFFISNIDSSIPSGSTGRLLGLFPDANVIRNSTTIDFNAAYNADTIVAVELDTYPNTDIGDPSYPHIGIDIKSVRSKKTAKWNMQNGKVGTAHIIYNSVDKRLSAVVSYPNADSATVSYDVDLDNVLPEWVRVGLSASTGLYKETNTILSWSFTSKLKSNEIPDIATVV
# Sequence of Albumin (Bos taurus) (P02769 whole entry, looked up): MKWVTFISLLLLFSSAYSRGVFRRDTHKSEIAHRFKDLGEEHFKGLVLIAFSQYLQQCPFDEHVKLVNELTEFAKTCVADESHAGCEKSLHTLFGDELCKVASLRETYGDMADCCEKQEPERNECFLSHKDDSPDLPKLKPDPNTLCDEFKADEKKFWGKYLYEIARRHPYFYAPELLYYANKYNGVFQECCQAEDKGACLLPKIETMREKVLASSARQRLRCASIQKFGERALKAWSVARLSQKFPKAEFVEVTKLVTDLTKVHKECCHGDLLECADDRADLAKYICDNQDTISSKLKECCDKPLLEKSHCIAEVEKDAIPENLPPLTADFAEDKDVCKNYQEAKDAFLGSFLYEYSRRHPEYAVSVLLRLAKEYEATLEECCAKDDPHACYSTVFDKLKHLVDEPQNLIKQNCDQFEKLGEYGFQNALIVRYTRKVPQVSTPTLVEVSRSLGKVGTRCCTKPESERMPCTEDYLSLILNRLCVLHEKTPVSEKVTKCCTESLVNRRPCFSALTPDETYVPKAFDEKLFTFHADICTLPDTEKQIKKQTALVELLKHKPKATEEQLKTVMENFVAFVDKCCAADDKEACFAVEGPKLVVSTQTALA
SMILES,composite z-score (Albumin (Bos taurus)),composite Z-score [1],composite z-score [2],composite z-score [3],composite z-score [4],composite z-score [5],composite z-score [6],composite z-score (Sam68 (KHDRBS1)),composite z-score [7],composite z-score [8]
NC(=O)NCC#Cc1ccc2c(c1)[C@]1(C(=O)N2)[C@H](C(=O)NC[C@H](O)c2ccccc2)[C@H]2C(=O)O[C@H](c3ccccc3)[C@H](c3ccccc3)N2[C@@H]1c1ccc(O)cc1,0.496,0.58 (inactive),0.51,0.159,0.501,2.15,0.743,0.998,0.395,1.13
O=C1OCC=C[C@H]2OC34C=CCN(c5ccc6ccccc6c5)C(=O)[C@H]3N(CCCO)C(=O)[C@@H]4[C@@H]12 (stereo not given in full),0.314,0.102 (inactive),-0.256,-0.07,0.709,-0.559,1.26,-1.39,-0.824,-0.223
CC(C)C[C@@H]1NC(=O)[C@H]2C[C@@H](C(=O)NCCCCCNC(=O)CS)[C@@H](c3cccc(OCCO)c3)N2C1=O,0.258,-0.014 (inactive),0.191,-0.0358,0.561,1.32,0.438,1.3,1.39,1
CCN(CC)c1ccc(N2CC=CC34O[C@@H]5/C=C\CCCOC(=O)C5[C@H]3C(=O)N(C(CO)C(C)C)[C@@H]4C2=O)cc1 (stereo not given in full),-1.18,0.0855 (inactive),-0.165,-0.123,0.827,-0.21,-0.32,-0.384,-0.684,-0.467
O=C1O[C@H](c2ccccc2)[C@H](c2ccccc2)N2[C@H]1[C@@H](C(=O)NC[C@H](O)c1ccccc1)[C@]1(C(=O)Nc3ccc(C#CCCO)cc31)[C@H]2c1ccc(O)cc1,-0.746,1.33 (inactive),-0.0259,-0.14,-0.702,0.155,1.11,-0.317,-0.316,-0.743
COCC(=C=CC[C@H](O)c1ccc(OCCO)cc1)C[C@H](O)c1cc(Cl)cc(Cl)c1O,-0.679,-0.566 (inactive),0.114,-0.122,0.718,-1.65,0.359,1.17,0.923,0.661
CC1=C2[C@@H](CCc3ccccc3)OB(O)C[C@@H]2n2c(=O)n(-c3ccccc3)c(=O)n2C1,0.201,0.131 (inactive),0.199,-0.11,0.478,0.224,0.0327,0.617,0.469,1
CCOC(=O)C1=C[C@@H](C(C)C)N(S(=O)(=O)c2ccc(C)cc2)[C@H]1c1ccc(C(C)C)cc1,0.822,0.376 (inactive),0.0538,-0.0148,0.39,1.81,0.586,1.31,0.241,1.07
C=C(COC)/C(=C/C[C@H](OC(=O)c1ccncc1)c1cccc(OCCO)c1)c1cc(C(=O)OC)ccc1OC,0.374,0.415 (inactive),-0.0006,-0.146,0.697,0.75,0.343,0.908,-0.386,-0.163
COc1ccc(C(=O)Nc2cccc(CN3C(=O)[C@@]4(O[C@@H](CCn5cc(CCO)nn5)[C@H]([Si](C)(C)c5ccc(OC)cc5)[C@H]4C)c4ccccc43)c2)cc1,-0.194,1.4 (inactive),0.149,-0.084,0.411,0.733,-0.046,1.3,1.05,1.08
CCOC(=O)C[C@H]1[C@H](OC(=O)c2ccccc2-c2ccccc2)[C@@H](NC(=O)Cc2ccc(OC)cc2)c2cc(OCCCO)ccc2N1C(=O)c1ccccc1,0.176,0.0843 (inactive),-0.113,-0.155,-0.0951,0.157,-0.0152,-0.0445,0.0492,-0.393
COCCCNC(=O)[C@@]1(C)c2ccccc2C(=O)N(Cc2cc(C(F)(F)F)cc(C(F)(F)F)c2)[C@H]1c1ccc(CO)cc1,-0.0502,0.318 (inactive),-0.256,-0.0173,0.74,1.68,-0.066,-0.21,-2.46,0.851
COC(=O)C[C@H]1O[C@]2(C(=O)N(Cc3ccccc3)c3ccc(NC(C)=O)cc32)[C@@H](C)[C@@H]1[Si](C)(C)c1ccc(OC)cc1,0.298,-0.114 (inactive),0.0485,-0.13,0.269,0.696,0.189,1.31,0.48,0.355
COCCOC(=O)N1C(=O)[C@@]2(c3cc(C#Cc4ccc(OC)cc4)ccc31)[C@H](C(=O)N1CCN(c3ncccn3)CC1)[C@H]1C(=O)O[C@H](c3ccccc3)[C@H](c3ccccc3)N1[C@@H]2c1ccc(O)cc1,0.259,0.0527 (inactive),-0.112,-0.0277,0.287,0.722,0.232,0.634,-0.0397,0.762
Cc1ccccc1C(O)C1C=CC2C(=O)N(C)C(=O)C2N1N1CCCCC1 (stereo not given),0.992,-0.118 (inactive),0.36,0.21,0.793,2.92,0.996,1.32,0.642,1.09
O=C1O[C@H](c2ccccc2)[C@H](c2ccccc2)N2[C@H]1[C@@H](C(=O)Nc1nc3ccccc3s1)[C@]1(C(=O)Nc3ccccc31)[C@H]2c1ccc(O)cc1,0.164,0.0275 (inactive),0.156,-0.0873,0.36,1.66,0.293,1.02,0.701,1.07

# From PubChem BioAssay
